# Laboratory results as given in publication PMC9911399, “Two distinct binding modes provide the RNA-binding protein RbFox with extraordinary sequence specificity”.
# Changes are numbered by the printed parent chain; changes in the protein carry UniProt numbers. In all, about 16,000 sequences were measured (“ka relative to ugcaugu”: median about 0.0091, highest 2% from about 0.032 on). This excerpt belongs to a sample that is enriched for the highest values.
# T1: RBFOX1 RRM (Homo sapiens, UniProt Q9NWB1 109-208)
# T1 sequence: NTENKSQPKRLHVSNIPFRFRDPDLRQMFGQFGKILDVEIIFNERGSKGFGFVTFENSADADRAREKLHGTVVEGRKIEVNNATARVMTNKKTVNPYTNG
# B1: GAGCACC (DNA:RNA)
# RNA: GGGAGACCGGAAUUCAGAUUGUCCGAGCACCUUAAAUCCCGUCGUAGCCACCA
# DNA 1: CAATCTGAATTCCGGTCTCCC
# DNA 2: TGGTGGCTACGACGGGATT
# B2: GAGCAUC (DNA:RNA)
# RNA: B1 RNA with C30U
# DNA 1: CAATCTGAATTCCGGTCTCCC
# DNA 2: TGGTGGCTACGACGGGATT
# B3: UUGCUAA (DNA:RNA)
# RNA: B1 RNA with G25U, A26U, A29U, C30A, C31A
# DNA 1: CAATCTGAATTCCGGTCTCCC
# DNA 2: TGGTGGCTACGACGGGATT
# B4: CGACAAG (DNA:RNA)
# RNA: B1 RNA with G25C, A26G, G27A, C30A, C31G
# DNA 1: CAATCTGAATTCCGGTCTCCC
# DNA 2: TGGTGGCTACGACGGGATT
# B5: CCAUGCU (DNA:RNA)
# RNA: B1 RNA with G25C, A26C, G27A, C28U, A29G, C31U
# DNA 1: CAATCTGAATTCCGGTCTCCC
# DNA 2: TGGTGGCTACGACGGGATT
# B6: AUCCACG (DNA:RNA)
# RNA: B1 RNA with G25A, A26U, G27C, C31G
# DNA 1: CAATCTGAATTCCGGTCTCCC
# DNA 2: TGGTGGCTACGACGGGATT
# B7: UUGCACC (DNA:RNA)
# RNA: B1 RNA with G25U, A26U
# DNA 1: CAATCTGAATTCCGGTCTCCC
# DNA 2: TGGTGGCTACGACGGGATT
# B8: UAGCACG (DNA:RNA)
# RNA: B1 RNA with G25U, C31G
# DNA 1: CAATCTGAATTCCGGTCTCCC
# DNA 2: TGGTGGCTACGACGGGATT
# B9: AUGCAUA (DNA:RNA)
# RNA: B1 RNA with G25A, A26U, C30U, C31A
# DNA 1: CAATCTGAATTCCGGTCTCCC
# DNA 2: TGGTGGCTACGACGGGATT
# B10: AUGCAUG (DNA:RNA)
# RNA: B1 RNA with G25A, A26U, C30U, C31G
# DNA 1: CAATCTGAATTCCGGTCTCCC
# DNA 2: TGGTGGCTACGACGGGATT
# B11: UACCACG (DNA:RNA)
# RNA: B1 RNA with G25U, G27C, C31G
# DNA 1: CAATCTGAATTCCGGTCTCCC
# DNA 2: TGGTGGCTACGACGGGATT
# B12: AUGCACC (DNA:RNA)
# RNA: B1 RNA with G25A, A26U
# DNA 1: CAATCTGAATTCCGGTCTCCC
# DNA 2: TGGTGGCTACGACGGGATT
# B13: UAGCACC (DNA:RNA)
# RNA: B1 RNA with G25U
# DNA 1: CAATCTGAATTCCGGTCTCCC
# DNA 2: TGGTGGCTACGACGGGATT
# B14: AUGCACG (DNA:RNA)
# RNA: B1 RNA with G25A, A26U, C31G
# DNA 1: CAATCTGAATTCCGGTCTCCC
# DNA 2: TGGTGGCTACGACGGGATT
# B15: UUGCACG (DNA:RNA)
# RNA: B1 RNA with G25U, A26U, C31G
# DNA 1: CAATCTGAATTCCGGTCTCCC
# DNA 2: TGGTGGCTACGACGGGATT
# B16: AUGCAUC (DNA:RNA)
# RNA: B1 RNA with G25A, A26U, C30U
# DNA 1: CAATCTGAATTCCGGTCTCCC
# DNA 2: TGGTGGCTACGACGGGATT
# B17: UUGCAGA (DNA:RNA)
# RNA: B1 RNA with G25U, A26U, C30G, C31A
# DNA 1: CAATCTGAATTCCGGTCTCCC
# DNA 2: TGGTGGCTACGACGGGATT
# B18: GUCCCAA (DNA:RNA)
# RNA: B1 RNA with A26U, G27C, A29C, C30A, C31A
# DNA 1: CAATCTGAATTCCGGTCTCCC
# DNA 2: TGGTGGCTACGACGGGATT
# B19: CAUUACG (DNA:RNA)
# RNA: B1 RNA with G25C, G27U, C28U, C31G
# DNA 1: CAATCTGAATTCCGGTCTCCC
# DNA 2: TGGTGGCTACGACGGGATT
# B20: UCACUCG (DNA:RNA)
# RNA: B1 RNA with G25U, A26C, G27A, A29U, C31G
# DNA 1: CAATCTGAATTCCGGTCTCCC
# DNA 2: TGGTGGCTACGACGGGATT
# B21: ACGUGCG (DNA:RNA)
# RNA: B1 RNA with G25A, A26C, C28U, A29G, C31G
# DNA 1: CAATCTGAATTCCGGTCTCCC
# DNA 2: TGGTGGCTACGACGGGATT
# B22: GUGCACG (DNA:RNA)
# RNA: B1 RNA with A26U, C31G
# DNA 1: CAATCTGAATTCCGGTCTCCC
# DNA 2: TGGTGGCTACGACGGGATT
# B23: GUGCACC (DNA:RNA)
# RNA: B1 RNA with A26U
# DNA 1: CAATCTGAATTCCGGTCTCCC
# DNA 2: TGGTGGCTACGACGGGATT
# B24: AGGUCUC (DNA:RNA)
# RNA: B1 RNA with G25A, A26G, C28U, A29C, C30U
# DNA 1: CAATCTGAATTCCGGTCTCCC
# DNA 2: TGGTGGCTACGACGGGATT
# Molecular target: T1, RBFOX1 RRM
# Assay: EMSA; HiTS-Eq, 1 nM pool, 10 min; buffer printed only for the single-RNA assays: 10 mM Tris pH 7.5, 150 mM NaCl, 3.4 mM EDTA, 0.001% NP-40, 30 C
# Conditions: tags: His6 N-terminal (pET28a); label: 5' 32P
# How it was run: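 Purified RbFox RRM, wild type or mutant, was incubated for 10 min in 50 µL with 1 nM of a 5′-radiolabelled RNA pool carrying 7 randomized nucleotides, whose flanks were annealed to DNA oligonucleotides, over a series of increasing protein concentrations. Unbound RNA was resolved on 8% native PAGE, cut out, reverse-transcribed, barcoded by PCR and sequenced on an Illumina HiSeq 2500. Relative association constants were derived from changes in read counts for each RNA species versus the control reaction and normalised to the cognate motif.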
row,Binder,binding signal
1,B1,0.00895 KA relative to UGCAUGU
2,B2,0.018 KA relative to UGCAUGU
3,B3,0.00861 KA relative to UGCAUGU
4,B4,0.00637 KA relative to UGCAUGU
5,B5,0.00802 KA relative to UGCAUGU
6,B6,0.0022 KA relative to UGCAUGU
7,B7,0.0149 KA relative to UGCAUGU
8,B8,0.0464 KA relative to UGCAUGU
9,B9,0.00891 KA relative to UGCAUGU
10,B10,0.911 KA relative to UGCAUGU
11,B11,0.00532 KA relative to UGCAUGU
12,B12,0.0115 KA relative to UGCAUGU
13,B13,0.0118 KA relative to UGCAUGU
14,B14,0.361 KA relative to UGCAUGU
15,B15,0.692 KA relative to UGCAUGU
16,B16,0.015 KA relative to UGCAUGU
17,B17,0.018 KA relative to UGCAUGU
18,B18,0.00597 KA relative to UGCAUGU
19,B19,0.00857 KA relative to UGCAUGU
20,B20,0.00518 KA relative to UGCAUGU
21,B21,0.0166 KA relative to UGCAUGU
22,B22,0.62 KA relative to UGCAUGU
23,B23,0.0178 KA relative to UGCAUGU
24,B24,0.0131 KA relative to UGCAUGU
